# Screens from PubChem BioAssay.
# MRP-1 activ: MRP-1 activation; viability increase, % at 10 µM; H69AR cells + doxorubicin, viability rescue, CellTiter-Glo; 140,000 tested, 0.61% active; AID 799;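 active means viability gain under doxorubicin at or above a set limit, the compound median plus 3 SD, cut at about 4.7% in these data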;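 further: MRP-1 overexpressing cells given doxorubicin 25 µM after compound pretreatment; 18-22 h compound pretreatment then 72 h with doxorubicin before readout; 0% = doxorubicin-only wells and 100% = vehicle-treated cells without doxorubicin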
# ERb SRC1 inh: blocks coactivator binding to human estrogen receptor beta | Q92731 | TR-FRET ER-beta LBD / SRC1-Cy5 peptide binding; receptor agonist-loaded with 1 µM estradiol | inhibition, % at 25.6 µM | 86,000 tested, 1.3% active | AID 633;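 active means compounds whose percent inhibition of the receptor-coactivator binding signal exceeds about 50% in the single-dose screen, limit read from the data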;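 further: 0% = receptor plus peptide wells without compound and 100% = peptide-only wells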
# Smad3 inh: Smad3 (human) transcription factor binding inhibition | P84022 | TR-FRET Smad3/Dy647-FoxH1 peptide binding, europium anti-His | 88,000 tested, 0.29% active | inhibition, % at 25 µM | AID 630;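 active means compounds that reduce the energy-transfer binding signal between the protein and its labelled peptide by more than half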;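 further: 0% = Smad3 plus labelled peptide maximal FRET and 100% = peptide-only background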
# Target sequence (P84022 whole entry, looked up): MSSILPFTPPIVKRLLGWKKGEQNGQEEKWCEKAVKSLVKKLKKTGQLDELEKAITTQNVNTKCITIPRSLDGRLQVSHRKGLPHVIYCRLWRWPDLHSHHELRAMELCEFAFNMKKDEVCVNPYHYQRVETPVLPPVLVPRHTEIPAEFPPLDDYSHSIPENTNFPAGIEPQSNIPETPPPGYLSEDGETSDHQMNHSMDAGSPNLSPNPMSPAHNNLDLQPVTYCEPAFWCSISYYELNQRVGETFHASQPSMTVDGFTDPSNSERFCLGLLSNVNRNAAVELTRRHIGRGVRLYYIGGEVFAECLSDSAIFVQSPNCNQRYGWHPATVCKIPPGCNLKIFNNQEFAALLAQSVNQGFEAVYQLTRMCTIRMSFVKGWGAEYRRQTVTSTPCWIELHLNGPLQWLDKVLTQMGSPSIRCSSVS
# ERa coact inh: blocks coactivator binding to human estrogen receptor alpha. TR-FRET ER-alpha LBD / SRC-1 peptide, estradiol-bound. inhibition, % at 25.6 µM. 86,000 tested, 1.7% active. AID 629; in the data active means inhibition above about 50%;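 further: 0% = receptor plus peptide control and 100% = peptide only without receptor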
# MRP resist rev: compounds reversing MRP-mediated drug resistance; H69AR cells + 2 uM doxorubicin, CellTiter-Glo, 72 h; differential viability (reversal), % at 10 µM; 85,000 tested, 0.04% active; AID 602;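 active means viability drop by adding the cancer drug above about 55%, with treated viability meeting a 40% cutoff, limit read from the data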;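 further: viability without doxorubicin minus viability with 2 µM doxorubicin for each compound; larger differential means the compound sensitizes cells more to doxorubicin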
# ERa SRC1 pot: enhances coactivator binding to human estrogen receptor alpha; AID 639; P03372; 86,000 tested, 1.3% active; TR-FRET ERalpha-LBD/SRC-Cy5 coactivator binding, 2 h; 100 = basal binding, no effect; coactivator binding (% of control), % at 25.6 µM; in the data active means activity above about 200%;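 further: binding measured in presence of low estradiol as agonist stimulus; 0% = peptide alone without receptor and 100% = receptor with peptide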
# Starred values were filed as active, the others as inactive; . = no result shown; ! = not confirmed by another sample; [ ] = remark or other dose. Shown are actives, neighbours in structure and some others; about 2.9% of the full set was active somewhere.
SMILES,MRP-1 activ,ERb SRC1 inh,Smad3 inh,ERa coact inh,MRP resist rev,ERa SRC1 pot
Cc1cc2sc(C(=O)O)c(C)c2s1,3,-2,54*[fluorescence artefact?],21,-2,105
Cc1cc(C)c2nc(SCC(=O)Nc3ccccc3N3CCOCC3)c(C#N)cc2c1,.,33,7,21,0,353*[fluorescence artefact?]
COc1ccccc1NC(=O)c1cc(Cl)ccc1NC(=O)c1ccco1,-1,-10,-5,-10,-6,96
Cc1[nH]n(-c2ccccc2)c(=O)c1Sc1ccc(Cl)cc1,1,81*,-12,39,-5,72
C[C@@]12C[C@H](O)[C@@H]3[C@H](CCC4=CC(=O)CC[C@]43C)[C@H]1CC[C@H]2c1csc(-c2ccccc2)n1,.,.,0,.,.,.
Cc1nn(-c2ccccc2)c(C)c1C(=O)OC/C(O)=C(\C#N)c1nc2ccccc2[nH]1,-4,23,1,56*[fluorescence artefact?],-1,60
CC(=O)Nc1nc2ncc(C=O)nc2c(=O)[nH]1,.,.,-10,.,.,.
NCCSC[C@H](N)C(=O)O,.,.,3,.,.,.
COc1ccc(C(=O)N2CCCN(C)CC2)cc1S(=O)(=O)N1CCCc2ccccc21,-4,-11,-3,-13,-15,225*
Cc1cc(C(F)(F)F)c2c(N)c(C(=O)Nc3cc(C)on3)sc2n1,-1,20,41,2,-4,214*[fluorescence artefact?]
O=C1c2ccccc2C(=O)c2c1cccc2N1CCOCC1,-4,.,.,.,.,.
O=C(O)CC12C[C@@H]3C[C@@H](CC(O)(C3)C1)C2,.,.,2,.,.,.
Cc1cc(C)cc(OCC(=O)NCCN2CCOCC2)c1,-1,85*[fluorescence artefact?],2,-10,1,112
COc1cc(C(=O)Nc2sc3c(c2C(=O)NCc2ccco2)CCCC3)cc(OC)c1OC,0,-9,4,-14,-3,125
Cc1cccc(Cl)c1NC[C@H](O)CN1CCN(C)CC1,.,.,0,.,.,.
Cc1cccc(N2C(=O)CC(NNc3nc4ccccc4s3)C2=O)c1 (centres undefined),4.7*,.,.,.,.,.
COc1ccc(S(=O)(=O)NC(C(C)C)C(C)C)cc1OC,-3,-8,-4,-4,9,129
Cc1nn(-c2ccccc2)c2sc(C(=O)C(C#N)c3ccccn3)cc12 (centres undefined),.,93*[fluorescence artefact?],-1,79*[fluorescence artefact?],-6,23
Cc1ccc(C(=O)NCC(=O)OCC(=O)c2c(N)n(C)c(=O)n(C)c2=O)s1,0,50*,4,53*,-6,64
CCOC(=O)Cc1csc(NC(=O)Cc2cccs2)n1,-1,75*,1,90*[fluorescence artefact?],8,19
CCC(CC)C(=O)NCCc1cc2cc(C)c(C)cc2[nH]c1=O,-1,-3,0,-6,-19,111
O=C(CCCC(=O)N(CC(=O)NC1CCCCC1)Cc1ccc2c(c1)OCO2)Nc1ccccn1,-1,-3,-7,-1,16,116
CCCOC(=O)c1c(-c2ccc(C)cc2C)csc1NC(=O)C1C2CCC(O2)C1C(=O)O (centres undefined),-3,.,.,.,.,.
CC(/C=N\NC(=O)CN1CCN(S(=O)(=O)c2ccc(C)cc2)CC1)=C\c1ccccc1,5.8*,.,.,.,.,.
CC(=O)Nc1nc2n(n1)C(c1ccc(Cl)cc1)C=C(C)N2 (centres undefined),-1,7,63*,9,10,98
SMILES,MRP-1 activ,ERb SRC1 inh,Smad3 inh,ERa coact inh,MRP resist rev,ERa SRC1 pot
CCn1c(CCNC(=O)c2ccc(F)cc2)nc2ccccc21,-1,-10,-12,-5,-11,112
O=C1c2ccccc2C(=O)c2c(NC3CCCCC3)ccc(Nc3ccc(S(=O)(=O)O)cc3)c21,.,.,-1,.,.,.
CSc1nc(SCC(=O)NCc2ccco2)c2c3c(sc2n1)CN(C)CC3,-2,35,11,52*[fluorescence artefact?],-14,58
COc1ccc(NCc2c(O)ccc3ccccc23)cc1,.,.,28,.,.,.
COC(=O)c1ccccc1NC(=O)c1sc(=S)n(C)c1N,-4,38,5,70*[fluorescence artefact?],-8,19
COCCn1c(=O)c2cc3c(=O)n(CCOC)c(=O)c3cc2c1=O,0,-16,-12,-2,-5,95
Cc1ccc(N(CC2=NCCN2)c2cccc(O)c2)cc1,-3,70*!,1,-4,-14,94
COc1cc(C(c2sc3nc(C)nn3c2O)N2CCOCC2)cc(OC)c1OC (centres undefined),-3,.,.,.,.,.
COc1ccc(C(=O)Nc2nnc(-c3ccco3)s2)cc1,-3,30,-4,4,-6,463*[fluorescence artefact?]
COCCN1C(=O)c2ccccc2C(C(=O)NCC2CCCO2)C1c1c[nH]c2ccccc12 (centres undefined),-2,-2,-4,-5,11,109
O=C(Cc1sc(-c2ccccc2Cl)nc1-c1ccccc1)Nc1ccccc1,-1,-4,-72,9,2,235*[fluorescence artefact?]
O=C(Nc1nnc(C2CCCCC2)s1)c1ccc(Br)s1,-2,52*[fluorescence artefact?],-9,11,4,367*[fluorescence artefact?]
OC1C[C@H]2CC[C@@H](C1)N2CCCN1c2ccccc2Sc2ccc(Cl)cc21 (some centres undefined),.,.,-9,.,.,.
COc1cccc(NS(=O)(=O)c2ccc3[nH]cc(C(=O)NCCN4CCOCC4)c(=O)c3c2)c1,2,-22,20,26,6,53
NC(=O)[C@H]1CCCN1Cc1ccc2c(c1)OCO2,.,.,6,.,.,.
c1ccc(-n2ncc3c(N4CCN(c5ccccn5)CC4)nc(N4CCOCC4)nc32)cc1,.,7,5,19,-5,220*[fluorescence artefact?]
COc1ccc(-c2cn3c(C)c(C(=O)Nc4cccc(NC(C)=O)c4)sc3n2)cc1,-5,21,-2,22,10,158
CSc1nc(NCc2ccco2)c2ccccc2n1,-2,4,41,54*,10,98
CCN(c1ccccc1)S(=O)(=O)c1cc(C(=O)O)ccc1C,-2,74*,15,76*,-6,12
Cc1ccccc1C(=O)Nc1ccccc1-c1nnn(CC(=O)Nc2ccc3c(c2)OCCO3)n1,-4,.,.,.,.,.
CC(=NCC(=O)O)c1ccccc1,.,.,3,.,.,.
c1ccc2c(c1)oc1c(NCc3ccc4c(c3)OCO4)ncnc12,1,-5,12,-3,-9,378*[fluorescence artefact?]
CC(C)c1[nH]nc2c1C(c1cccc(OC(=O)N3CCOCC3)c1)C(C#N)=C(N)O2 (centres undefined),-2,.,.,.,.,.
CCCCC(=O)Nc1ccc(C(=O)Nc2ccc(S(=O)(=O)Nc3ccc(C)cc3)cc2)cc1,-2,.,.,.,.,.
O=C(c1ccccc1)N1CCN(C2CCCCCC2)CC1,0,3,3,7,1,113
SMILES,MRP-1 activ,ERb SRC1 inh,Smad3 inh,ERa coact inh,MRP resist rev,ERa SRC1 pot
CCOC(=O)C1=C(C)N=C2SC(CC)C(=O)N2C1c1cccc(F)c1 (centres undefined),6.3*,1,-8,8,4,112
CC(C)(CNC(=O)/C=C/c1ccc(F)cc1)CNC(=O)/C=C/c1ccc(F)cc1,5.9*,.,.,.,.,.
CCOC(=O)N1CCC(NC(=O)c2cccc3c2C(=O)N(c2ccc(OC)cc2)C3)CC1,-4,52*,10,72*[fluorescence artefact?],4,57
COCCN=c1scc(-c2cccs2)n1/N=C/c1ccc(O)c(O)c1O,-5,.,.,.,.,.
Cc1ccc(-c2nnn(C(C)C(=O)N3c4ccccc4CCc4ccccc43)n2)cc1 (centres undefined),3,0,10,-1,13,103
c1ccc2c(c1)oc1c(Nc3ccc4c(c3)OCO4)ncnc12,-2,43,7,43,.,75
